Data taken from PubChem BioAssay AID1347075 (National Center for Advancing Translational Sciences (NCATS), 2019).
In all, about 400,000 compounds went through this assay and about 5,500 (1.4%) were called active. Where a call stands in place of a potency, no number is given. About 9% were inconclusive and are not listed. The sample holds actives, similar compounds and a random draw of the others, so the mix is not that of the screen. The call rests on the fitted dose curve; in most records, active means well fitted cell-killing curve with a large enough effect; inconclusive means small, poorly fitted or top-dose-only effect, or effect the other way; inactive means flat fitted curve, though single readings scatter.

Experiment: qHTS assay for MDR1-selective chemotherapeutics: Primary screen using the parental adenocarcinoma cell KB-3-1; further: nearly all actives have a fitted effect of over 60% in size
Conditions: KB-3-1 viability, CellTiter-Glo ATP luminescence, 72 h; series mostly up to 46.1 µM
Outline: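 72 h, 37 °C compound treatment of KB-3-1 parental cells; CellTiter-Glo added, 10 min, luminescence read. Data corrected against DMSO-only plates and normalized before curve fitting.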
Potency means the concentration at half of the fitted maximal effect.

Row | SMILES | Potency
1 | CCn1c(SCC(=O)NC2CC2)nnc1-c1ccccc1OC | inactive
2 | O=C(CCc1nc(CN2CCN(S(=O)(=O)c3ccc(Cl)cc3)CC2)no1)N1CCCCC1 | inactive
3 | CNC(=O)CN1C(=O)c2cccnc2Sc2ccccc21 | inactive
4 | Cc1cc(C)c(NC(=O)CCc2c(C)nc3c(c(C)nn3C(C)(C)C)c2C)c(C)c1 | inactive
5 | Cc1ccsc1C1C(C#N)=C(N)OC2=C1C(=O)CC(C)C2 (stereo not given) | inactive
6 | Cn1c(=O)c2c(SCC(=O)N3CCc4ccccc43)nc(-c3ccc(Cl)cc3)nc2n(C)c1=O | inactive
7 | COc1ccccc1-c1cc(NC(C)=O)c2ncc(-c3ccc(F)cc3)n2c1 | inactive
8 | CC(C)(C)n1nc(Cc2cccc3ccccc23)c(C#N)c1N | inactive
9 | CCOC(=O)c1c(C)[nH]c(C)c1S(=O)(=O)N1CCCC(C(=O)NCc2ccccc2Cl)C1 (stereo not given) | inactive
10 | CCOc1cc(/C=C(\C#N)c2nc(-c3cccs3)c(NC(C)=O)s2)ccc1O | 8.2 µM (active)
11 | COC(=O)CC1Oc2ccccc2-n2cc(-c3ccccc3)nc21 (stereo not given) | inactive
12 | Fc1ccc2[nH]c3c(N4CCN(Cc5ccc6c(c5)OCO6)CC4)ncnc3c2c1 | 18.4 µM (active)
13 | NC(=O)C1(N2CCCCC2)CCN(C(=S)Nc2ccc(Cl)cc2)CC1 | 11.6 µM (active)
14 | Cn1c(-c2ccco2)nc2cc3ccccc3cc21 | 18.4 µM (active)
15 | CC1=C(C(=O)OCc2ccc(C)cc2)C(c2c(Cl)cccc2Cl)CC(=O)N1 (stereo not given) | inactive
16 | COc1ccc(C2C(C#N)=C(/N=C/N3CCOCC3)OC3=C2C(=O)CC(C)(C)C3)cc1OC (stereo not given) | inactive
17 | COc1ccc(CNC(=O)CSCc2nc(-c3ccccc3F)oc2C)cc1 | inactive
18 | O=S(=O)(c1ccc2c(c1)OCCO2)N1CCc2ccccc21 | inactive
19 | CC(C)(C)OC(=O)NCCCCCNC(=O)c1nc[nH]c1C(=O)NCc1ccccc1 | inactive
20 | C[n+]1ccc(/C=C/c2c[nH]c3ccccc23)cc1 | 1.16 µM (active)
21 | CCCC[C@H]1COCCS(=O)(=O)N1Cc1cccc(Cl)c1 | inactive
22 | Cc1cc(C)cc(Nc2ncnc3onc(-c4ccc(F)cc4)c23)c1 | inactive
23 | CN(C)c1ccc(/C=c2\[nH]c(=O)/c(=C/c3ccc(N(C)C)cc3)[nH]c2=O)cc1 | inactive
24 | COCCn1cnc2c1c(=O)n(Cc1ccc(Br)cc1)c(=O)n2Cc1ccccc1 | inactive

Row | SMILES | Potency
25 | CCCc1c(-c2ccccc2F)ncn1Cc1ccccc1OC | 20.6 µM (active)
26 | CCOC(=O)c1ccc(N2C(=O)c3n[nH]c(-c4ccco4)c3C2c2ccc(O)cc2)cc1 (stereo not given) | inactive
27 | CCc1ccc2oc(-c3ccc(NC(=O)c4cc5ccccc5o4)cc3)nc2c1 | inactive
28 | CN(C(=O)c1cccc(OC2CCN(S(=O)(=O)N(C)C)CC2)c1)C1CCOC1 (stereo not given) | inactive
29 | CNC(=O)c1ccsc1NC(=O)c1ccc(S(=O)(=O)N2CCc3ccccc32)cc1 | inactive
30 | COc1cc(OC)cc(C(=O)NC(C(=O)N2CCC2)C(C)C)c1 (stereo not given) | inactive
31 | CCc1nn(-c2cc(Oc3cccc4ccccc34)nc(-c3ccccc3)n2)c(N)c1C#N | 5.8 µM (active)
32 | CC(C)Oc1cccc(-c2cnc(N3CCC(C(N)=O)CC3)s2)c1 | inactive
33 | CCCc1nc2sc3c(c2c(=O)n1NC(=O)CCCl)CCCC3 | 23.1 µM (active)
34 | CSc1nnc(NC(=O)c2nc(S(=O)(=O)Cc3ccc(C)cc3)ncc2Cl)s1 | 16.4 µM (active)
35 | COc1ccc(-c2noc(CSc3nc(C)cc(=O)[nH]3)n2)cc1OC | inactive
36 | COc1cc2c(-c3ccc4c(c3)OCO4)c(-c3ccsc3)oc(=O)c2cc1OC | inactive
37 | O=C(CN1c2ccccc2S(=O)(=O)c2ccccc21)Nc1cccc(C(F)(F)F)c1 | inactive
38 | O=C(Nc1nc(-c2ccc3c(c2)OCO3)cs1)c1ccncc1 | 2.91 µM (active)
39 | Cc1cc2c(cc3c(SCc4cccc(Cl)c4)nnc(C)n32)o1 | inactive
40 | O=C(CSc1nc2c(c(=O)[nH]1)CN(Cc1ccc3c(c1)OCO3)CC2)Nc1cc(F)ccc1F | inactive
41 | Cc1ccc(Nc2nc(-c3ccc(O)cc3O)cs2)nc1 | 20.6 µM (active)
42 | COC(=O)c1c(C)oc(C)c1S(=O)(=O)NCc1ccc(Cl)cc1 | inactive
43 | COc1ccc(NC(C)=O)cc1NC(=O)CN1CCN(c2ccc(F)cc2)CC1 | inactive
44 | CC(C)(O)c1ccccc1CC[C@H](SCC1(CC(=O)O)CC1)c1cccc(/C=C/c2ccc3ccc(Cl)cc3n2)c1 | inactive
45 | N#C/C=C/N1CCN(Cc2ccc3c(c2)OCO3)CC1 | inactive
46 | O=C(NCCC1=CCCCC1)c1ccc2c(c1)N(Cc1ccccc1F)C(=O)c1ccccc1S2(=O)=O | inactive
47 | CCC(=O)N1CCc2cc(S(=O)(=O)NC(C(=O)Nc3ccc(C(C)=O)cc3)C(C)C)ccc21 (stereo not given) | inactive
48 | Cc1ccccc1-c1nc2cc(NC(=O)c3cccc(OCCC(C)C)c3)ccc2o1 | inactive

Row | SMILES | Potency
49 | Cc1ccccc1-c1cc(C(=O)NCC2CC2)n(CC2CC(c3cccnc3)=NO2)n1 (stereo not given) | inactive
50 | CN(C)c1ccc(/C=C/c2sc3ccccc3[n+]2C)cc1 | 6.51 µM (active)
51 | Cc1nc2nc(SCC(=O)N(Cc3ccccc3)C(C)C)nn2c(C)c1Cc1ccccc1Cl | inactive
52 | CCOC(=O)C1=CC[C@@H](c2ccccc2)N(S(=O)(=O)c2ccc(C)cc2)[C@H]1c1ccc(CC)cc1 | inactive
53 | COc1cc(C(O)c2nc(-c3cccc(C(=O)O)c3)cs2)ccc1F (stereo not given) | inactive
54 | CCOCCn1ccc2c(OCC(=O)NCc3ccc(C)cc3)cccc2c1=O | inactive
55 | COc1ccccc1NS(=O)(=O)c1ccc(C(=O)N2CCN(c3ccccc3O)CC2)cc1 | inactive
56 | CC(=O)N1CCCc2cc(S(=O)(=O)N3CCC(C(=O)NCc4ccc(C)cc4)CC3)ccc21 | inactive
57 | CSc1n[nH]c(-c2ccco2)n1 | inactive
58 | Cc1cc(C)nc(-n2nc(C)cc2NC(=O)c2ccc(F)cc2F)n1 | inactive
59 | CCC1CCCCN1S(=O)(=O)c1ccc(NC(=O)c2cc(=O)c3ccccc3o2)cc1 (stereo not given) | inactive
60 | CCOC(=O)C/C(C)=N\Nc1ccc([N+](=O)[O-])cc1[N+](=O)[O-] | inactive
61 | CC(=O)Nc1cccc(C(=O)OCC(=O)c2ccc3c(c2)OCO3)c1 | inactive
62 | Cc1ccc(-c2ccc(CN3C(C(C)C)C(=O)N(Cc4cn(CCC5OCCO5)nn4)CCS3(=O)=O)cc2)cc1 (stereo not given) | 18.4 µM (active)
63 | O=S1(=O)CCOC[C@H](CC2CCCCC2)N1Cc1ccc(F)cc1 | 16.4 µM (active)
64 | CC(=O)N1CCc2cc(S(=O)(=O)NC(Cc3ccccc3)C(=O)NCc3ccc(C)cc3)ccc21 (stereo not given) | inactive
65 | O=C(CSc1nnc(-c2ccncc2)n1-c1ccccc1)Nc1ccc(Cl)c(Cl)c1 | inactive
66 | Cc1ccc(NC(=O)Cn2nnc(C(=O)NCc3ccco3)c2N)c(C)c1 | inactive
67 | Cc1nn(-c2ccccc2)c(C)c1NC(=O)CCl | 14.6 µM (active)
68 | CCN(CC)S(=O)(=O)c1ccc(N(C)CCc2ccc(OC)c(OC)c2)nc1 | inactive
69 | O=C(NCC(c1cccnc1)N1CCc2ccccc21)c1cccc(C(F)(F)F)c1 (stereo not given) | inactive
70 | CC1(Cc2ccccc2C#N)C(=O)Nc2ccc(-c3ccc4[nH]ccc4c3)cc21 (stereo not given) | 6.51 µM (active)
71 | Cc1ccc(C(=O)Nc2ccc3[nH]c(=O)c(=O)[nH]c3c2)cc1 | inactive
72 | Cc1ccccc1OCCSc1nc2ccc(NC(=O)c3ccco3)cc2s1 | inactive

Row | SMILES | Potency
73 | COc1ccccc1C(=O)Nc1ccc(C)c(S(=O)(=O)N2CCCCC2)c1 | inactive
74 | Cc1noc(C)c1S(=O)(=O)N(CC(=O)Nc1ccc2c(c1)OCCO2)c1ccc(C(C)C)cc1 | inactive
75 | Cc1cccc(-c2ncc(CN3CCC(CO)(CCCc4ccccc4)CC3)cn2)c1 | inactive
76 | O=c1c2cccnc2n(Cc2cccc(F)c2)c(=O)n1Cc1ccccc1Cl | inactive
77 | O=C(NCc1ccc(F)cc1)c1ccc2nc(N3CCCCC3)sc2c1 | inactive
78 | COC(=O)c1cc(NC(=O)CCc2c(C)nc3c4c(C)cc(C)nc4nn3c2C)cc(C(=O)OC)c1 | inactive
79 | COc1ccc(-c2cc(NC=O)c3ncc(-c4cccc(C(=O)N(C)C)c4)n3c2)c(OC)c1 | inactive
80 | COCCNC(=O)c1ccc2c(c1)N=C(C)c1cc(C)ccc1S2 | 0.651 µM (active)
81 | CC1=Nc2cc(C(=O)N3CCC(C)CC3)ccc2Sc2ccc(Cl)cc21 | inactive
82 | O=C(Nc1ccccc1N1CCN(C(=O)c2ccccc2)CC1)c1ccco1 | inactive
83 | COc1ccc(Cn2cc(C(=O)c3ccc(C)cc3)c(=O)c3cc(OC)c(OC)cc32)cc1 | inactive
84 | CCOc1ccc(N(CC(=O)OC)S(=O)(=O)c2c(C)noc2C)cc1 | inactive
85 | CN(c1ccccc1)S(=O)(=O)c1ccc(NC(=O)COc2ccccc2)cc1 | inactive
86 | Cn1c(-c2ccccc2)c[n+]2c1CCCCC2 | inactive
87 | CCCc1nc2scc(-c3ccc(C)cc3)c2c(=O)n1N | inactive
88 | CC(C)C(=O)Nc1cccc(NC(=S)NC(=O)C(c2ccccc2)c2ccccc2)c1 | 20.6 µM (active)
89 | COc1cc(C(=O)N(Cc2ccc(C(C)C)cc2)C2CCS(=O)(=O)C2)cc(OC)c1OC (stereo not given) | inactive
90 | Cc1cc(C)cc(NC(=O)CCS(=O)(=O)c2cc3c4c(c2)CCN4C(=O)CC3)c1 | inactive
91 | CCc1cccc(C)c1NS(=O)(=O)c1ccc(-c2cc(C)no2)s1 | 1.16 µM (active)
92 | O=C(Nc1cccc(S(=O)(=O)Nc2ccc(Cl)cc2)c1)c1ccc2c(c1)OCCO2 | 8.2 µM (active)
93 | Cc1ccc(Cn2c(C)c3cnn(CC(=O)NCc4ccccc4)c(=O)c3c2C)cc1 | 13 µM (active)
94 | Cc1ccc(S(=O)(=O)CCC(=O)OCC(=O)N(C)Cc2ccccc2)cc1 | inactive
95 | CCOc1ccc2nc(N3CCCC(C(=O)Nc4cc(C)ccc4C)C3)sc2c1 (stereo not given) | inactive
